Experimental findings from PubChem BioAssay (NCATS) are described below.

Experiment [1] in a line: qHTS for Inhibitors of the Functional Ribonucleoprotein Complex (vRNP) of Lassa (LASV) Arenavirus: Viability assay - alamar blue signal for LASV Primary Screen (AID 1347083; calls by dose curve; tested in HEK293 reporter line; note: nearly all actives have a fitted effect of over 80% in size; note: potency is the fitted concentration of half-maximal effect). The note with it: cell viability, alamar blue fluorescence (LASV minigenome counter-screen); series mostly up to 57.5 µM.
A short description of experiment [2]: qHTS for Inhibitors of the Functional Ribonucleoprotein Complex (vRNP) of Lymphocytic Choriomeningitis Arenaviruses (LCMV): Viability assay - alamar blue signal for LCMV Primary Screen (AID 1347085; calls by dose curve; tested in HEK293 reporter line; note: nearly all actives have a fitted effect of over 80% in size; note: potency is the fitted concentration of half-maximal effect). To be noted: alamar blue viability counter-screen, LCMV vRNP screen cells; series mostly up to 57.5 µM. In general terms: Quantitative high-throughput screening tests each substance at several concentrations.

Experiment [3] concerns the target Nucleoprotein (Lymphocytic choriomeningitis virus (strain Armstrong)) (UniProt P09992). Put plainly: qHTS for Inhibitors of the Functional Ribonucleoprotein Complex (vRNP) of Lymphocytic Choriomeningitis Arenaviruses (LCMV): LCMV Primary Screen - GLuc reporter signal (AID 1347086). For activity change, negative = inhibition: % is set by controls: 0 for no effect and ±100 for the full control effect. Note: nearly all actives have a fitted effect of over 70% in size. Note: potency is the fitted concentration of half-maximal effect. To be noted: LCMV minigenome vRNP cell assay, Gaussia luciferase reporter; series mostly up to 57.5 µM.

The nature of experiment [4]: Primary qHTS to identify inhibitors of SARS-CoV-2 cell entry (AID 1645846). Note: nearly all actives have a fitted effect of over 45% in size. To be noted: SARS-CoV-2 pseudovirus cell entry assay, luminescence; activity change, negative = inhibition: at 57.1 µM (top of the series) unless noted; series mostly up to 57.1 µM. A digest of the protocol: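 Data are normalized to wells receiving SARS-CoV-2-S pseudoparticles and those given bald particles. Entry signal was luciferase luminescence in stable hACE2 Expi293F cells, 48 hr post-infection, after 1 hr compound pretreatment.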

Records with an inconclusive call do not appear. Activity calls are given as the source filed them. Unless noted, calls come from the whole dose curve.

Nucleoprotein (Lymphocytic choriomeningitis virus (strain Armstrong)), sequence (P09992 whole entry, looked up): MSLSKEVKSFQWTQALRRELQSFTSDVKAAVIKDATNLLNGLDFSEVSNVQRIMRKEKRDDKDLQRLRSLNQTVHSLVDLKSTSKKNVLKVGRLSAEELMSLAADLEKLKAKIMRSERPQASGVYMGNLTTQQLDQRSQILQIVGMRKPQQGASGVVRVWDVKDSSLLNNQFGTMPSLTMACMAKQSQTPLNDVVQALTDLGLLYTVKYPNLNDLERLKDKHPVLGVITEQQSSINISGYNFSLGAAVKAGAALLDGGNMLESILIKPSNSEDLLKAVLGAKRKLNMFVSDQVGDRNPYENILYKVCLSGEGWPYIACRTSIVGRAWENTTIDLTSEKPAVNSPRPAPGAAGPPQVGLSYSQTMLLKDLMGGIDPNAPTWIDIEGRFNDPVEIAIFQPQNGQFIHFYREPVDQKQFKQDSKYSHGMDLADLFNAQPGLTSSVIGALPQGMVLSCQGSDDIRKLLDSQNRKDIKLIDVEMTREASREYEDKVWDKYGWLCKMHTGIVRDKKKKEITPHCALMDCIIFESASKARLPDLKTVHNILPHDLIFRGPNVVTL

Turning to `CC(=O)ON=C1C(c2c(O)[nH]c3cc(Br)ccc23)=Nc2ccccc21`, in experiment [1], the Potency is 1.93 µM (active). Further, the Potency result in experiment [2] and in experiment [3] was “inactive” throughout.
On to `CCC1=C[C@@H]2CN(C1)Cc1c([nH]c3ccccc13)[C@@](C(=O)OC)(c1cc3c(cc1OC)N(C)[C@@H]1[C@@](O)(C(=O)OC)[C@H](OC(C)=O)[C@]4(CC)C=CCN5CC[C@]31[C@@H]54)C2`, for which the values for the Potency in experiment [1] and in experiment [2] were 0.306 µM (active) and 0.217 µM (active), respectively.
The corresponding values for `CNC1CCC(N(Cc2cccc(-c3ccncc3)c2)C(=O)c2sc3c(F)ccc(F)c3c2Cl)CC1` (centres undefined) are 7.69 µM (active) and 5.44 µM (active).
For `O=C(O)CO`, the Potency entry in experiment [1] and in experiment [2] was “inactive” each time.
Regarding `CO[C@H]1C[C@@H]2CC[C@@H](C)[C@@](O)(O2)C(=O)C(=O)N2CCCC[C@@H]2C(=O)O[C@H]([C@H](C)C[C@@H]2CC[C@H](OC(=O)C(C)(CO)CO)[C@H](OC)C2)CC(=O)[C@H](C)C=C(C)[C@@H](O)[C@@H](OC)C(=O)[C@H](C)C[C@H](C)C=CC=CC=C1C`, the Potency in experiment [1] is 0.0122 µM (active); in experiment [2], 0.0273 µM (active); in experiment [3], 0.0153 µM (active).
With `COc1cc(C)ccc1O`, the Potency result in experiment [1] and in experiment [2] was “inactive” in each case.
For `C=CC1CN2CCC1CC2c1[nH]c2ccccc2c1CCO` (centres undefined), the Potency result in experiment [1], in experiment [2] and in experiment [3] was “inactive” each time.
`CCN(CC)CCNC(=O)COc1ccc(Cl)cc1`: the Potency entry in experiment [1] and in experiment [2] was “inactive” each time.
With `C[C@@H](Oc1ccc2[nH]nc(C=Cc3cnn(CCO)c3)c2c1)c1c(Cl)cncc1Cl`, the Potency in experiment [1] is 24.3 µM (active); in experiment [2], 27.3 µM (active).
As for `CC(C=CC(=O)NO)=C[C@@H](C)C(=O)c1ccc(N(C)C)cc1`, the Potency in experiment [1] was 15.3 µM (active).
`C=Cc1ncc(OC)c2c1[nH]c1ccccc12`: the Potency entry in experiment [1] and in experiment [2] was “inactive” throughout.
Consider `CC(=O)OCC(=O)[C@@]12OC(C)(C)O[C@H]1C[C@H]1[C@@H]3C[C@H](F)C4=CC(=O)C=C[C@]4(C)[C@@]3(F)[C@@H](O)C[C@@]12C`, for which the Potency result in experiment [1] and in experiment [2] was “inactive” throughout.
Consider `O=C(OCCOCCO)c1ccccc1Nc1cccc(C(F)(F)F)c1`, for which the Potency result in experiment [1] and in experiment [2] was “inactive” throughout.
`O=C(C=Cc1ccc(CN(CCO)CCc2c[nH]c3ccccc23)cc1)NO`: the Potency in experiment [1] and in experiment [2] was 1.37 µM (active) throughout.
Turning to `CC[C@H]1OC(=O)[C@H](C)[C@@H](O[C@H]2C[C@@](C)(OC)[C@@H](O)[C@H](C)O2)[C@H](C)[C@@H](O[C@@H]2O[C@H](C)C[C@H](N(C)C)[C@H]2O)[C@](C)(O)C[C@H](C)C(=NOCOCCOC)[C@H](C)[C@@H](O)[C@]1(C)O`, the Potency entry in experiment [1] and in experiment [2] was “inactive” each time.
Turning to `COc1cc(C(=S)N2CCOCC2)cc(OC)c1OC`, the Potency entry in experiment [1] and in experiment [2] was “inactive” each time.
In the case of `C=C1C(=O)O[C@@H]2C[C@@H](C)[C@@H]3C=CC(=O)[C@@]3(C)[C@@H](OC(C)=O)[C@H]12`, the Potency in experiment [1] and in experiment [2] was 4.47 µM (active) in each case.
Consider `CN[C@@H]1C[C@H]2O[C@@](C)([C@H]1OC)n1c3ccccc3c3c4c(c5c6ccccc6n2c5c31)C(=O)N[C@H]4O`, for which the figures for the Potency in experiment [1] and in experiment [2] were 0.355 µM (active) and 2.73 µM (active), respectively.
As for `CC(Cc1ccccc1)(NC(=O)CN)c1ccccc1` (centres undefined), the Potency entry in experiment [1] and in experiment [2] was “inactive” in each case.
For `Cc1ncnc2nc[nH]c12`, the Potency in experiment [1] was 1.58 µM (active).
Regarding `O=C(O)CO.[NH2-].[NH2-].[Pt+2]`, the Potency entry in experiment [1] and in experiment [2] was “inactive” in each case.
`O=C1NC2C(=CC(O)C(O)C2O)c2cc3c(cc21)OCO3` (centres undefined): the Potency in experiment [1] was 0.199 µM (active); in experiment [2], 0.282 µM (active).
Taken in the same sequence, the figures for `C=C1CCC2[C@](C)(CO)[C@H](O)CC[C@@]2(C)[C@@H]1/C=C/C1=CCOC1=O` (some centres undefined) were “inactive” and “inactive”.
In the case of `CC(C)NC[C@H](O)COc1cccc2ccccc12`, the Potency result in experiment [1] and in experiment [2] was “inactive” each time.
Regarding `CCCCCN=C(N)NN=Cc1c[nH]c2ccc(OC)cc12`, the values for the Potency in experiment [1] and in experiment [2] were 6.11 µM (active) and 10.9 µM (active), respectively.
The corresponding values for `O=c1[nH]c(=O)n([C@H]2C[C@@H](O)[C@@H](CO)O2)cc1F` are 5.44 µM (active) and 7.69 µM (active).
Consider `CCCCC1CCC(=O)O1` (centres undefined), for which the Potency entry in experiment [1] and in experiment [2] was “inactive” throughout.
Consider `C/C=C/c1ccc(OC(C)[C@@H](O)c2ccc(O)c(OC)c2)c(OC)c1` (some centres undefined), for which the Potency entry in experiment [1] and in experiment [2] was “inactive” in each case.
On to `O=C(c1ccc(F)c(F)c1Nc1ccc(I)cc1F)N1CC(O)([C@H]2CCCCN2)C1`, for which the Potency is 8.63 µM (active) in experiment [1] and 3.06 µM (active) in experiment [2].
On to `C[C@H]1[C@H](O)O[C@@H]2O[C@@]3(C)CC[C@@H]4[C@H](C)CC[C@@H]1[C@@]24OO3`, for which the results for the Potency in experiment [1] and in experiment [2] were 10 µM (active) and 15.8 µM (active), respectively.
For the molecule `C[C@@]12C(=O)OC(=O)[C@@]1(C)C1CCC2O1`, the Potency in experiment [1] is 19.3 µM (active).
Regarding `Clc1ccc(C2(c3ccc(-c4cn[nH]c4)cc3)CCNCC2)cc1`, the Potency in experiment [1] and in experiment [2] was 5.44 µM (active) throughout.
As to `CO[C@H]1C[C@@H]2CC[C@@H](C)[C@@](O)(O2)C(=O)C(=O)N2CCCC[C@@H]2C(=O)O[C@H]([C@H](C)C[C@@H]2CC[C@H](OP(C)(C)=O)[C@H](OC)C2)CC(=O)[C@H](C)C=C(C)[C@@H](O)[C@@H](OC)C(=O)[C@H](C)C[C@H](C)C=CC=CC=C1C`, the Potency was 0.0109 µM (active) in experiment [1] and 0.0153 µM (active) in experiment [2].
For `C[C@@H]1[C@H](O)[C@@H](C)C=CC=CC=CC=CC=CC=CC=C[C@H](O[C@@H]2O[C@H](C)[C@H](O)[C@H](N)[C@@H]2O)C[C@@H]2O[C@](O)(C[C@@H](O)C[C@@H](O)[C@H](O)CC[C@@H](O)C[C@@H](O)CC(=O)O[C@H]1C)C[C@H](O)[C@@H]2C(=O)O`, the Potency is 10.9 µM (active) in experiment [1], 8.63 µM (active) in experiment [2] and 4.85 µM (active) in experiment [3].
For the molecule `Cc1cnc(Nc2ccc(N3CCN(C)CC3)cc2)nc1Nc1cccc(S(=O)(=O)NC(C)(C)C)c1`, the Potency was 3.85 µM (active) in experiment [1], 30.6 µM (active) in experiment [2] and 30.6 µM (active) in experiment [3].
As for `CC(=O)OCC(=O)[C@@]12N=C(C)O[C@H]1C[C@H]1[C@@H]3CCC4=CC(=O)C=C[C@]4(C)[C@@H]3[C@@H](O)C[C@@]12C`, the Potency entry in experiment [1] and in experiment [2] was “inactive” throughout.
Consider `COC1C(O)C(C)OC(OC2CCC3(C)C(CCC4C3C(O)CC3(C)C(C5=CC(=O)OC5)CCC43O)C2)C1O` (centres undefined), for which the Potency in experiment [1] was 0.251 µM (active); in experiment [2], 0.355 µM (active).
Take `CC(=O)OC1CC2(O)C3CCC4CC(O)CCC4(C)C3CCC2(C)C1C1=CC(=O)OC1` (centres undefined): the values for the Potency in experiment [1] and in experiment [2] were 0.282 µM (active) and 0.316 µM (active), respectively.
The corresponding values for `O=C1NC(=O)[C@@H](c2cn3c4c(cccc24)CCC3)[C@H]1c1c[nH]c2ccccc12` are 2.17 µM (active) and 4.32 µM (active).
In the case of `CCc1c2c(nc3ccc(O)cc13)-c1cc3c(c(=O)n1C2)COC(=O)[C@]3(O)CC`, the Potency in experiment [1] is 0.109 µM (active); in experiment [2] it was 0.243 µM (active); in experiment [3], 0.217 µM (active). For the same molecule, the activity change, negative = inhibition in experiment [4] is -97.1%.
